# In the library only some 3.1% were active in any assay of this set; here they are far more common.
# TSG101-PTAP inh – blocks PTAP/TSG101 interaction to inhibit HIV-1 budding; 340,000 tested, under 10 active; Fluorescence polarization, FITC-PTAP peptide / Tsg101 binding; Q99816; Potency, µM (top dose mostly 115 µM), for the others: at the top dose activity change, negative = inhibition, most hits filed as inhibitors; active means well fitted inhibition curve with a large enough effect in the main read-out, with a control signal flat, not every such curve was filed as active; inconclusive means small, poorly fitted or top-dose-only effect, or effect the other way, or a change in a side signal; inactive means no such curve, though single readings can be large or run the other way; further: potency means the concentration at half of the fitted maximal effect; % of control where 0% means no effect
#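 FP read-out: FITC-PTAP peptide, 50 nM final, binding Tsg101 binding domain, 10 uM final; 20 min, r.t.; 10 mM HEPES pH 7.5, 0.15 M NaCl, 0.01% Tween 20, 3 mM EDTA, 0.1 mM TCEP.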
# TSHR antagonist – antagonists of human thyroid stimulating hormone receptor. P16473. TSHR-expressing cells, TSH-stimulated cAMP HTRF, 2 h; hits give low values. activity change, negative = inhibition, % at 11.5 µM. hit rate 0.2% among 330,000;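 active means activity change below a set negative limit, meaning inhibition stronger than a set level, cut at about -70% in these data; inconclusive means activity change between two set negative limits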; further: on the % scale 0 is the no-effect control and ±100 the full control effect
#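 Competitive HTRF cAMP read-out (cryptate anti-cAMP antibody, cAMP-d2; 30 min, room temperature) in freshly harvested TSHR cells. Compounds added before TSH at EC80 (4nM final), followed by 2 hours' incubation at 37 deg C.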
# PLK1 PBD inh – inhibitors of human PLK1 polo-box domain binding; P53350; Plk1 PBD binding of FITC phosphopeptide, fluorescence polarization; Potency, µM, for the others: max response, negative = inhibition, usual class: inhibitors; hit rate 2.8% among 360,000; AID 720504; further: potency means the concentration at half of the fitted maximal effect; series mostly up to about 57 µM; on the % scale 0 is the no-effect control and ±100 the full control effect; nearly all actives have a fitted effect of over 65% in size
# VDR inhibitor – inhibitors of human vitamin D receptor; P11473; VDR-SRC2-3 peptide fluorescence polarization, 2 h; Potency, µM, for the others: max response, negative = inhibition, usual class: inhibitors; hit rate 0.93% among 400,000; AID 504847; further: potency means the concentration at half of the fitted maximal effect; on the % scale 0 is the no-effect control and ±100 the full control effect
# Target sequence (P11473 whole entry, looked up): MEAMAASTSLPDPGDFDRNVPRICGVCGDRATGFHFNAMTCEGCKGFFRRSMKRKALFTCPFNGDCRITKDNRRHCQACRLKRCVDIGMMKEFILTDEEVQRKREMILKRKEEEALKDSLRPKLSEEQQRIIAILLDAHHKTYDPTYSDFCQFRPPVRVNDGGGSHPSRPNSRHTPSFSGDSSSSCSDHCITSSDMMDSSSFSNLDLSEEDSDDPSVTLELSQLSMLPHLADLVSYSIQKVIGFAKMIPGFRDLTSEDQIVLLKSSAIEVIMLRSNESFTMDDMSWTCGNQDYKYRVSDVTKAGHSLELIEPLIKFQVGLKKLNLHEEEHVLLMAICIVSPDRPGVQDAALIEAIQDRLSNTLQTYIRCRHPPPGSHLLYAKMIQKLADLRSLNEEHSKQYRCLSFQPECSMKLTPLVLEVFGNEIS
#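 Signal is fluorescence polarization, reporting how far test compounds block the interaction of VDR with the SRC2-3 coregulator peptide after a 2 h room-temperature incubation.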
# uPA generation – cell surface uPA generation inhibition; cell surface uPA generation assay, qHTS; Potency, µM (doses to about 38.3 µM), for inactives: top-dose activity change, negative = inhibition, most hits filed as inhibitors; hit rate 0.31% among 330,000; active means well fitted inhibition curve with a large enough effect; inconclusive means small, poorly fitted or top-dose-only effect; inactive means no such curve, though single readings can be large or run the other way; tested in mouse RAW 264.7 cells; further: potency means the concentration at half of the fitted maximal effect; on the % scale 0 is the no-effect control and ±100 the full control effect; nearly all actives have a fitted effect of over 55% in size
# * = called active by the depositor; ? = inconclusive; nt = no result given. Unless noted, the call rests on the fitted dose curve; in most records, active means well fitted curve in the direction sought with a large enough effect; inconclusive means small, poorly fitted or top-dose-only effect, or another doubt; inactive means no such curve, though single readings can be large; an effect the other way counts as inactive or inconclusive.
SMILES,TSG101-PTAP inh,TSHR antagonist,PLK1 PBD inh,VDR inhibitor,uPA generation
CCCCc1cc(=O)oc2cc(C)cc(OCC(=O)Nc3ccccn3)c12,1%,2,-3%,10%,?
CC1(C)CCCC2(C)C3C(O)CC2(C)C(O)C31 (stereo not drawn),nt,nt,nt,1%,nt
CCN(CC)c1ccc(S(=O)(=O)N2CCOCC2)cc1NC(=O)CSC(=S)N1CCCC1,0%,-9,13µM*,-30%,8%
CCCOC(=O)CSc1nc(N)c(C#N)c(-c2ccco2)c1C#N,-3%,nt,-1%,4%,-1%
Cc1ccc2c(c1)sc(C)[n+]2CCCS(=O)(=O)[O-],-4%,9,-29%,28µM*,4%
CCC(=O)N1c2ccc(S(=O)(=O)CCC(=O)N3CCN(c4cc(C)ccc4C)CC3)cc2CC1C (stereo not drawn),nt,nt,nt,-11%,nt
COc1ccccc1NS(=O)(=O)c1cc(NC(=O)c2sccc2C)ccc1N1CCOCC1,-3%,-1,-15%,-12%,-19%
CC(C)C[C@H]1CNC(=O)C(=O)N1C[C@@H]1CCCN1C[C@H](Cc1ccccc1)N1C[C@H](Cc2ccccc2)N(CCc2ccccc2)C(=O)C1=O,nt,nt,0%,nt,nt
CCCc1nn2c(=O)cc(COC(=O)c3ccc(NC(=O)CCc4ccccc4)cc3)nc2s1,nt,nt,nt,9%,nt
CCOC(=O)C(C)Sc1nnc(Cc2cc(=O)[nH]c(=O)[nH]2)n1-c1ccc(Cl)cc1 (stereo not drawn),-5%,1,21µM*,?,7%
COc1ccc(CNC(=O)c2cc3ccccn3n2)cc1OC,nt,nt,nt,7%,nt
COCCN1C(=O)N[C@@H](CCc2ccccc2)C(C(C)=O)=C1C,0%,18,-8%,0%,2%
Cn1c(=O)c2[nH]c(Br)nc2n(C)c1=O,nt,nt,nt,2%,nt
COc1cccc(-n2cc(C(=O)NCCc3cccc(C)c3)c3ccccc3c2=O)c1,nt,nt,nt,8%,nt
Cc1cc(C)c2c(c1)NC(C(=O)O)C1CC=CC21 (stereo not drawn),-9%,-12,3µM*,57%,-3%
CCOC(=O)c1c(NC(=S)NNS(=O)(=O)c2ccc(Br)cc2)sc2c1CCCCC2,-2%,12,27µM*,?,3%
S=C(Nc1cccc(Br)c1)c1ccccc1,-4%,0,13µM*,-17%,-6%
NCCc1c(C(=O)O)[nH]c2ccc([N+](=O)[O-])cc12,-3%,-5,21µM*,?,5%
Cc1c(Cl)cccc1NC(=O)CSc1nc(=O)n(Cc2ccccn2)c2c1CCC2,nt,nt,nt,-2%,nt
O=C(O)c1ccccc1NS(=O)(=O)c1ccc(NN=Cc2ccc(F)cc2)c([N+](=O)[O-])c1,-1%,-22,24µM*,-24%,5%
CCc1c(C)sc(NC(=O)c2noc(C)c2[N+](=O)[O-])c1C#N,0%,10,34µM*,?,-7%
O=C(Nc1ccccc1C(=O)NC(Cc1ccccc1)C(=O)NC1CCCCCC1)c1ccccc1 (stereo not drawn),-2%,-20,27µM*,-9%,-4%
CCOC(=O)C(=CNNc1ccccc1)C(=O)OCC,-2%,0,?,50µM*,3%
CCOC(=O)c1sc(=S)n(C)c1NC(=O)c1ccc(F)cc1,1%,27,5.3µM*,?,7%
NC(=O)c1ccccc1NC(=O)CS(=O)(=O)Cc1ccccc1,4%,26,24µM*,10%,-1%
SMILES,TSG101-PTAP inh,TSHR antagonist,PLK1 PBD inh,VDR inhibitor,uPA generation
COc1ccc(CCNS(=O)(=O)c2ccc(N3CCCCS3(=O)=O)cc2)cc1OC,nt,nt,nt,9%,nt
CCCN1CNc2c(c(=O)[nH]c(=S)n2CCc2ccc(C)cc2)C1,nt,nt,nt,-1%,nt
CCOC(=O)CSc1nc2c(sc(=S)n2-c2ccccc2)c(=O)n1-c1ccc(OC)cc1OC,-5%,6,4.7µM*,?,8%
CN1C(=O)Cc2cc(S(=O)(=O)CCC(=O)Nc3ccccc3)ccc21,nt,nt,nt,-8%,nt
COc1ccc(OCC(=O)Sc2ccc(C)cc2)cc1,-3%,7,4.7µM*,?,-9%
Cc1ccc(S(=O)(=O)NC(=O)NC2=NC(C)(C)N(c3ccc(Cl)c(Cl)c3)C(N)=N2)cc1,nt,nt,-4%,nt,nt
Cc1cccc(CNc2ncnc3ccc(-c4ccc5c(ccn5C)c4)cc23)c1,nt,-8,nt,nt,nt
CCNC(=S)N/N=C/c1cn(Cc2ccc(F)cc2)c2ccccc12,-2%,0,0%,0%,0%
COc1ccc(S(=O)(=O)Nc2c(C(=O)O)[nH]c3ccc(OC)cc23)c(OC)c1,-9%,18,15µM*,-28%,25%
COc1ccc(CCNC(=O)CSc2nnnn2-c2ccc(OC)c(OC)c2)cc1OC,-4%,20,13µM*,11%,-1%
CC(C)c1cc(C(=O)O)c2cnn(C(C)C)c2n1,-2%,-9,27µM*,?,-2%
COc1ccc(CNC(=O)CCS(=O)(=O)Cc2ccc(C)cc2)c(OC)c1,2%,17,4%,-1%,-3%
CN(C(=O)COC(=O)CSc1ccc([N+](=O)[O-])cc1)c1ccccc1,-3%,-16,13µM*,89µM*,3%
Cc1cc(=O)oc2c(CN3CCCC3)c(O)ccc12,0%,-13,3%,25%,3%
CCOC(=O)/C=C1\CC(C(=O)OCC)Oc2c(OC)cccc21 (stereo not drawn),0%,-6,?,79µM*,8%
CCOC(=O)C(C)CC(C)C(=O)N1CCOCCOCCN(C(=O)C(C)CC(C)C(=O)OCC)CCOCC1 (stereo not drawn),-1%,4,-12%,-7%,4%
COc1ccc(/C=C/C(=O)CC(O)(c2ccccc2)C(F)(F)F)cc1 (stereo not drawn),-8%,-19,-6%,35µM*,-2%
O=C(CSc1cccc[n+]1[O-])CSc1cccc[n+]1[O-],1%,4,2%,-8%,1%
COC(=O)CC1C(=O)NCCN1C(=O)CSc1nc2ccccc2s1 (stereo not drawn),1%,19,13µM*,?,3%
CC1(C)CC(NS(=O)(=O)c2ccc(Cl)cc2)CC(C)(C)N1,0%,18,-8%,89µM*,3%
COc1ccc(Cn2c(C(=O)O)c(CNC3CCCCC3)c3ccc(C)cc32)cc1,nt,nt,nt,3%,nt
CSS(=O)(=O)c1cccc2cccnc12,-3%,-36,2.4µM*,11µM*,1%
COc1ccc(CN2CC(=O)N(c3cc(Cl)ccc3OC)C2=S)cc1OC,-4%,-6,?,-11%,-1%
CCN(CC(=O)Nc1cccc(OC)c1)C(=O)c1cccc(S(=O)(=O)N2CCc3ccccc32)c1,-1%,-18,5%,7%,-3%
O=C(NC1CCCCC1)C(c1ccccc1)N1CCc2ccccc21 (stereo not drawn),-5%,-5,-7%,-2%,?
CCOC(=O)C1=C(C)NC(=NC)SC1c1ccccc1 (stereo not drawn),-3%,-21,21µM*,-4%,0%
O=S(=O)(c1ccc(NC(=S)NCc2ccco2)cc1)N1CCCC1,2%,-8,-13%,1%,-5%
CC(C)CCn1c(SCc2ccc(Cl)cc2)nc2c1c(=O)[nH]c(=O)n2C,-5%,-5,27µM*,?,-8%
CCOC(=O)C1=C(CC)OC(N)=C(C#N)C1c1ccc(OC)c(OC)c1OC (stereo not drawn),0%,-7,-4%,10%,nt

# High-throughput results as filed in PubChem BioAssay.
